Data on 33 compounds can be found in PubChem BioAssay AID588763 (NMMLSC, 2011).

Results with a measured potency or affinity are listed apart. Values without a mark were called inactive. Activity calls are given as the source filed them. The rule behind the calls is not given here.

The target in this test is Beta-2 adrenergic receptor (Homo sapiens) (UniProt P07550). As to the kind of experiment: beta2AR agonists driving receptor internalization, dose response, cell-based, FAP fluorogen, flow cytometry, cherry pick 1 (AID 588763). To be noted: AM2.2-beta2AR cells, 90 min; series mostly up to 33 µM; activation (receptor internalization): at the top concentration.
Beta-2 adrenergic receptor (Homo sapiens), sequence (P07550 whole entry, looked up): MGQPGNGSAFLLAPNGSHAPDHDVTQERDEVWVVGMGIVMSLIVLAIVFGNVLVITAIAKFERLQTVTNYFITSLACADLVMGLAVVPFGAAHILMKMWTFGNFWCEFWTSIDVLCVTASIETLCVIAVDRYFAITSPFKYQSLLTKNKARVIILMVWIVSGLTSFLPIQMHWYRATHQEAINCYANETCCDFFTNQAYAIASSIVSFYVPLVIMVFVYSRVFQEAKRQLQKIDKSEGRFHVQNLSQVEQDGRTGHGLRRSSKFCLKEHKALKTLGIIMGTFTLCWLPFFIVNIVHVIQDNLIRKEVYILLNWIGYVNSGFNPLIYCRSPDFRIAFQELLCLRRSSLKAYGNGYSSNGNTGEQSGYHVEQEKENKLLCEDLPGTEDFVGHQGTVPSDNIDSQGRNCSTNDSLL
For the compound `NC(=O)CC(NC(=O)c1ccccc1)c1ccc(N2CCN(c3ccccn3)CC2)c([N+](=O)[O-])c1` (stereo not drawn), the “activation (receptor internalization)” value was 14.7%.

In the case of `CN(CC(=O)N1CCN(c2ccc(F)cc2)CC1)S(=O)(=O)c1ccc(F)cc1`, the result was inactive.

For the compound `COc1ccc(-c2nc(NC(=O)c3cc(C(C)(C)C)nn3C)sc2C)cc1`, the “activation (receptor internalization)” value was 33.8%.

In the case of `O=C(c1ccc(-c2nnc(Nc3ccccc3)c3ccccc23)cc1)N1C[C@H]2C[C@H](C1)c1cccc(=O)n1C2`, the “activation (receptor internalization)” value is 4.94%.

Take `Cc1ccc(OCc2cc(C(=O)NC3CCc4ccccc43)no2)cn1` (stereo not drawn): the “activation (receptor internalization)” value is -23%.

As for `COc1ccc(OC)c(S(=O)(=O)N(C)CC(=O)N2CCN(c3ccccc3F)CC2)c1`, the compound was called inactive.

As for `CCCOc1ccc(-c2nnn(CC(=O)Nc3cccc(C(=O)OC)c3)n2)cc1`, the “activation (receptor internalization)” value was -10.7%.

In the case of `C=CCn1c(CCNC(=O)c2cccs2)nnc1SCC(=O)Nc1cccc(Cl)c1C`, the “activation (receptor internalization)” value was 81.8%.

With `O=C(COc1ccc(S(=O)(=O)N2CCOCC2)cc1)Nc1ccc2c(c1)OCCO2`, the “activation (receptor internalization)” value is 5.84%.

Regarding `COc1ccccc1N1CCN(C(=O)CN(C)S(=O)(=O)c2cc(C)ccc2OC)CC1`, the “activation (receptor internalization)” value is 77.6%.

`COCc1ccc(CN2CCCC(C(=O)Nc3ccc(-c4cccc(OC)c4)cc3)C2)o1` (stereo not drawn): the “activation (receptor internalization)” value was 24.9%.

Take `Cc1ccccc1NC(=O)COc1ccc(S(=O)(=O)N2CCCC2)cc1C`: the “activation (receptor internalization)” value was -0.639%.

As for `CC(C)CNc1ncnc2c1sc1nc(N3CCOCC3)c3c(c12)CC(C)(C)OC3`, the “activation (receptor internalization)” value was -1.37%.

Consider `CCOC(=O)c1ccc(NC(=O)Cn2nnc(-c3ccccc3C)n2)cc1`, for which the “activation (receptor internalization)” value was -1.98%.

For the compound `CC1CCN(C(C(=O)Nc2ccc3c(c2)OCO3)c2ccccc2)CC1` (stereo not drawn), the “activation (receptor internalization)” value is 6.59%.

Turning to `Cc1ccc(-c2nnc(SCc3nc4ccccc4[nH]3)n2Cc2ccco2)cc1`, the “activation (receptor internalization)” value was -2.47%.

As to `O=C1CN(S(=O)(=O)c2cccc(Cl)c2Cl)c2ccccc2N1`, the “activation (receptor internalization)” value was 41.8%.

Turning to `CC1=NN(C(N)=S)C(=O)C1N=Nc1ccc(F)cc1` (stereo not drawn), the “activation (receptor internalization)” value was -24%.

As for `Cc1ccc(C(=O)c2cc([N+](=O)[O-])ccc2N2CCCCC2)c(C)c1`, the “activation (receptor internalization)” value was 47.8%.

Regarding `COc1ccc(-c2nc3c4ccccc4ccn3c2CN2CCOCC2)cc1OC`, the “activation (receptor internalization)” value was -4.07%.

As for `COc1ccc(Cl)c(NC(=O)Cn2nnc(-c3ccccc3N)n2)c1`, the “activation (receptor internalization)” value is 7.97%.

In the case of `CCOc1cc(/C=C2\CN(C)C/C(=C\c3ccc(O)c(OCC)c3)C2=O)ccc1O`, the “activation (receptor internalization)” value was 72.9%.

For `CCCCn1c(=N)n(CC(=O)c2ccc(Br)s2)c2ccccc21`, the “activation (receptor internalization)” value was 98.7%.

As for `c1ccc(-c2nnc(SCc3nc4ccccc4[nH]3)n2Cc2ccco2)cc1`, the “activation (receptor internalization)” value is -6.19%.

Take `Cc1cc(S(=O)(=O)N2CCCCC2)ccc1OCC(=O)Nc1ccccc1`: the “activation (receptor internalization)” value was 2.64%.

Consider `CC(C)c1nc2sc3c(NCc4ccccc4)ncnc3c2c2c1COC(C)(C)C2`, for which the “activation (receptor internalization)” value was 13%.

Regarding `COc1ccc(OC)c(S(=O)(=O)N(C)CC(=O)N2CCN(c3cccc(Cl)c3)CC2)c1`, the call was inactive.

Regarding `COc1ccccc1C(=O)Nc1ccc2oc(-c3ccc(F)cc3)nc2c1`, the “activation (receptor internalization)” value was -9.56%.

With `CN(C)c1ccc(-c2nnn(CC(=O)Nc3ccccc3N3CCOCC3)n2)cc1`, the “activation (receptor internalization)” value was 0.33%.

On to `Fc1ccc(Sc2nc(-c3ccccc3)nnc2C(F)(F)F)cc1`, for which the “activation (receptor internalization)” value was 101%.

As for `O=C(c1cc2c(ccc3ccccc32)o1)N1CCN(c2ncc(C(F)(F)F)cc2Cl)CC1`, the “activation (receptor internalization)” value is 99.9%.

With `CCc1ccc(CN(C)C(=O)c2cc(COc3cncc(Cl)c3)on2)cc1`, the “activation (receptor internalization)” value is -3.26%.

Regarding `Cc1ccc(-c2nc(NC(=O)c3cc(C(C)(C)C)nn3C)sc2C)cc1Cl`, the “activation (receptor internalization)” value is 14.2%.
